Results as given in PubChem BioAssay AID1159580 (chemical genetic matrix, 2015).
Among all 5,500 compounds or so, about 2,000 (36%) were called active. Roughly 18% stayed inconclusive and do not appear here. No stated cut-off is given here; in the data, active means normalized growth mostly below about 0.91 (no sharp cut-off); inconclusive means no clear call, values can overlap the other calls; inactive means mostly above about 0.92. This is one part of the list.

Assay: chemical genetic growth profiling, strain panel (AID 1159580);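 further: tested at 20 µM; growth read once vehicle control cultures reached saturation at 30 °C; 1 = growth at the plate median or of vehicle wells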
Settings: S. cerevisiae deletion strains, growth OD

Measured: normalized growth

O=c1[nH]c2cc([N+](=O)[O-])c([N+](=O)[O-])cc2[nH]c1=O
inactive: locus YAL013W, strain DEP1, stronger effect = lower value 0.998 | locus YAL040C, strain CLN3, stronger effect = lower value 1.03 | locus YCL061C, strain MRC1 (second series), stronger effect = lower value 1 | locus YDR363W, strain ESC2, stronger effect = lower value 0.986 | locus YER002W, strain NOP16, stronger effect = lower value 0.996 | locus YGR078C, strain PAC10, stronger effect = lower value 1 | locus YGR229C, strain SMI1, stronger effect = lower value 0.977 | locus YJR075W, strain HOC1, stronger effect = lower value 0.987 | locus YMR263W, strain SAP30, stronger effect = lower value 1 | locus YNL128W, strain TEP1, stronger effect = lower value 1.01 | locus YNL153C, strain GIM3, stronger effect = lower value 1.01 | locus YNL175C, strain NOP13, stronger effect = lower value 1.01 | locus YNL197C, strain WHI3, stronger effect = lower value 0.989 | locus YNL224C, strain SQS1, stronger effect = lower value 0.989 | locus YNL322C, strain KRE1, stronger effect = lower value 0.986 | locus YOR083W, strain WHI5 (second series), stronger effect = lower value 0.969 | locus YPL055C, strain LGE1, stronger effect = lower value 0.988 | locus YPL241C, strain CIN2, stronger effect = lower value 1
